aSyn UTR act: Activators via SNCA 5'UTR binding, MLPCN; alpha-synuclein 5'UTR reporter, activators screen; activity score, % (tested at 7.5 µM), hits read low; 7.1% of 300,000 active; AID 1814, 2009; in the data active = activity score below about -60%
Starred values were filed as active, the others as inactive. Not all results are given here.

SMILES | aSyn UTR act
Cc1ccccc1C(=O)O/N=C/c1c(N2CCOCC2)n(C)c2ccccc12 | 87
O=C(N/N=C/c1ccc(-n2ccnc2)cc1)c1cccs1 | -78*
c1ccc(CN2CCN(c3nc4ccccc4s3)CC2)cc1 | -150*
COc1cccc(N2CCN(c3cnc4ccccc4n3)CC2)c1 | -116*
O=C(CSc1nnc(-c2ccco2)o1)N1CCCCC1 | -95*
CCCc1cc(C(=O)Nc2ccc(CC)cc2)no1 | -169*
O=C(Nc1ccccc1O)c1csc2c1CCCC2 | -157*
Cc1nc(NC(=O)C23CC4CC(CC(C4)C2)C3)sc1Cc1ccc2c(c1)OCO2 | -184*
CC(=O)c1ccc(S(=O)(=O)N2CCCC2)cc1 | -84*
Cc1ccc(SCCSc2nc(C)cc(=O)[nH]2)cc1 | -133*
CCN(C(=O)c1cccs1)c1nnc(-c2ccncc2)s1 | -76*
Cc1nc(NC(=O)c2cccnc2)ccc1Br | -83*
CCc1cccc2c(C(=O)COC(=O)c3ccccc3)c[nH]c12 | -186*
Oc1ccc(Cl)cc1C1=NNC(c2ccc(Cl)cc2)C1 (centres undefined) | -90*
Cc1cccn2cc(CNc3ccccc3)nc12 | -73*
Cc1ccc(Nc2nc(N)nc(CSc3ncccn3)n2)cc1 | -132*
Cc1cccc(NC(=O)c2cc(-c3cc(C)cc(C)c3O)n[nH]2)c1 | -67*
Cc1noc(C)c1COc1cccc(C(=O)OCC(=O)N2CC(=O)Nc3ccccc32)c1 | 65
CCC(C)NC(=O)c1cc(CC(C)C)on1 (centres undefined) | -68*
Cc1cc(Cl)ccc1NC(=O)C1COc2ccccc2O1 (centres undefined) | -85*
Cc1ccnc(NC(=O)COc2ccc3c(c2)CCC3)c1 | -90*
O=C(Nc1ccc(Cl)cc1)c1csc(-c2ccncc2)n1 | -66*
CC(C)(C)C1CCc2onc(C(=O)Nc3cccc(O)c3)c2C1 (centres undefined) | -92*
CC(=O)Oc1ccc(C(=O)Nc2nnc(C)s2)cc1 | -63*
COc1ccc(C(=O)Nc2ccc3nc(C)sc3c2)cc1OC | -101*
SMILES | aSyn UTR act
CNc1nnc(-c2cc3cc(Cl)ccc3oc2=O)s1 | -77*
CCOc1cccc(OCCOc2ccccc2[N+](=O)[O-])c1 | -110*
C(=C\c1ccccc1)/C=N/Nc1nc2ccccc2s1 | -191*
Cc1ccc(C)c(NC(=O)COC(=O)c2cccc3c2C(=O)c2ccccc2C3=O)c1 | 55
O=C(CCc1nnc(C2CCCCC2)o1)N1CCN(c2ccccc2F)CC1 | -112*
Cc1ccc(NC(=O)C(=O)C2C(=O)Nc3ccccc32)cc1 (centres undefined) | -77*
Nc1c(C(=O)C2CC2)sc2nc3c(cc12)CCC3 | -161*
CCc1ccc(Nc2cnn(-c3nc4ccccc4s3)c(=O)c2Cl)cc1 | -81*
COc1ccc(/C=C2\CCCC(C(=O)C(F)(F)F)=C2O)cc1OC | -69*
CCc1ccc(/C(C)=N\Nc2ccc([N+](=O)[O-])cc2)cc1 | -137*
C=CCNC(=O)Cn1nnc(-c2ccc(-c3ccc(OC)cc3)cc2)n1 | -129*
COc1cc2c(cc1OC)CN(C(=O)c1ccc([N+](=O)[O-])o1)CC2 | -175*
CC1(C(=O)OCC(=O)c2c[nH]c3ccccc23)CC1(Cl)Cl (centres undefined) | -260*
O=C(CSc1nnc2ccccn12)Nc1ccc2c(c1)OCCO2 | -122*
CC(=O)c1cccc(NC(=S)NC(=O)c2cccc(C)c2)c1 | -145*
CCCCC[n+]1ccn(C2=C([O-])c3ccccc3C(=O)/C2=N\S(=O)(=O)c2ccc(Cl)cc2)c1 | 48
CS(=O)(=O)N1N=C(c2ccc(Cl)cc2)CC1c1cccs1 (centres undefined) | -178*
COc1ccc(N2CCN(Cc3cc(=O)oc4cc(-c5ccccc5)c(O)cc34)CC2)cc1 | 73
CC(C)(C)C1CCc2c(sc(NC(=O)c3cccs3)c2C(N)=O)C1 (centres undefined) | -158*
COC(=O)c1c(-c2ccccc2)csc1NC(=O)c1ccco1 | -168*
O=C(O)c1ccc(N/N=C/c2ccc(OC(=O)c3ccccc3Cl)cc2)cc1 | 57
O=C(Nc1ccc(-c2nnco2)cc1)c1ccccc1 | -78*
Cc1csc(Nc2ccccc2)[n+]1-c1ccccc1 | -69*
Cc1ccc(N2C(=O)NC3(CCCCC3)C2=O)cc1 | -64*
NNC(=O)c1oc2nc(-c3ccco3)cc(-c3ccco3)c2c1N | -62*
SMILES | aSyn UTR act
COc1ccc(CNC(=O)Cc2cccs2)cc1 | -70*
Cc1ccnc(NC(=O)C2CC(=O)N(Cc3ccccc3)C2)c1 (centres undefined) | -112*
COCCn1c(C)cc(C(=O)COC(=O)c2cccc(O)c2)c1C | 67
COC(=O)c1ccc(N2CCN(c3ccccc3)CC2)nc1 | -231*
CC(=O)c1ccc(NC(=O)c2cccc(S(=O)(=O)N3CCN(C)CC3)c2)cc1 | -112*
CCC1S/C(=N/C(=O)NC2CCCCC2)NC1=O (centres undefined) | -86*
O=C(Nc1ccccc1)c1ccccc1O | -151*
CSc1ccc(CNc2ccc(C)cc2)cc1 | -149*
O=C(NCCc1ccccc1)c1c(F)cccc1F | -115*
Cc1ccc(C)c(OCc2cc(C(=O)N3CCN(c4ccccc4)CC3)no2)c1 | -115*
COc1cccc(-c2nnc3sc(-c4ccco4)nn23)c1 | -95*
c1ccc(OCc2nc3ccccc3s2)cc1 | -123*
CCC(=O)Nc1c(C(=O)Nc2cccc(OC)c2)oc2ccccc12 | -123*
COc1ccc(OCc2csc(N)n2)cc1 | -117*
COc1ccccc1NC(=O)c1c(O)c2ccccc2[nH]c1=O | -76*
O=C(Nc1nccs1)c1ccc(COc2ccccc2)o1 | -113*
CCN(CC)C(=N)/C(C#N)=N/Nc1ccc(C)cc1 | -136*
O=S(=O)(c1cccs1)N1CCCc2cccc(O)c21 | -82*
O=C(COc1ccccc1Cl)NCc1ccccc1 | -72*
Cc1c(Cl)c(C(=O)NNC(=S)Nc2ccc(F)cc2)nn1C | -70*
O=C(NNC1=C(C(=O)C(F)(F)F)CCC1)c1cccc(O)c1 | -153*
COc1ccc(-c2noc(CN(C)Cc3ccccc3)n2)c(OC)c1OC | -68*
Cc1cc(NC(=O)Nc2ccccc2F)ccc1Br | -243*
O=C(Nc1ccc2c(c1)CCC2)c1cccc(OC(F)F)c1 | -126*
c1ccc(-c2n[nH]c(-c3ccccn3)n2)nc1 | -63*
SMILES | aSyn UTR act
Oc1ccc(Br)cc1/C=N/n1cnc2ccccc21 | -262*
Cc1ncsc1C(=O)Nc1nc2c(s1)CC(C)CC2 (centres undefined) | -126*
O=C(Nc1nnc(-c2ccccc2)s1)c1ccccc1F | -152*
O=C(Nc1cccnc1Cl)c1cc(-c2ccc(F)cc2)on1 | -74*
COc1cccc(-c2nnc(-c3ccc(C(F)(F)F)cc3)o2)c1OC | -125*
CCOc1ccccc1C1CC(=O)Nc2cc3c(cc21)OCCO3 (centres undefined) | 92
COCCn1c(C)cc(C2=NNC(=Nc3ccccc3)SC2)c1C | -79*
C=CCn1c(SCC(=O)c2[nH]c(C)c(C(=O)OCC)c2C)nc2scc(-c3ccccc3)c2c1=O | 57
O=C(Nc1ccc2c(c1)OCCO2)C1CC(c2ccccc2Cl)=NO1 (centres undefined) | -124*
COc1ccc(NC(=O)c2ccccc2NC(=O)CSc2ccccc2)cc1 | -79*
COc1ccc(Cc2nc3ccc(C(=O)N4CCOCC4)cc3o2)cc1 | -125*
COc1ccc(O)c(C(=O)c2cnn(-c3ccccn3)c2)c1 | -130*
N/C(=N\OC(=O)c1cc(Cl)ccc1Cl)c1cccnc1 | -131*
CSc1cccc(NC(=O)c2[nH]c(C)c(C(C)=O)c2C)c1 | -139*
